Here are results for seven compounds from ChEMBL document CHEMBL1961873, “Compounds: GSK PKIS; Assays: Nanosyn kinase panel” (2012).

Assay [1] concerns the target Calcium/calmodulin-dependent protein kinase type II subunit alpha (Homo sapiens) (UniProt Q9UQM7). The conditions noted are these: at 1 µM.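 Note: reported value is a mean percent inhibition of CAMK2A.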
For assay [2], the target named is Calcium/calmodulin-dependent protein kinase type II subunit delta (Homo sapiens) (UniProt Q13557). The settings on record: at 0.1 µM.
Chain of Calcium/calmodulin-dependent protein kinase type II subunit delta (Homo sapiens) (Q13557 whole entry): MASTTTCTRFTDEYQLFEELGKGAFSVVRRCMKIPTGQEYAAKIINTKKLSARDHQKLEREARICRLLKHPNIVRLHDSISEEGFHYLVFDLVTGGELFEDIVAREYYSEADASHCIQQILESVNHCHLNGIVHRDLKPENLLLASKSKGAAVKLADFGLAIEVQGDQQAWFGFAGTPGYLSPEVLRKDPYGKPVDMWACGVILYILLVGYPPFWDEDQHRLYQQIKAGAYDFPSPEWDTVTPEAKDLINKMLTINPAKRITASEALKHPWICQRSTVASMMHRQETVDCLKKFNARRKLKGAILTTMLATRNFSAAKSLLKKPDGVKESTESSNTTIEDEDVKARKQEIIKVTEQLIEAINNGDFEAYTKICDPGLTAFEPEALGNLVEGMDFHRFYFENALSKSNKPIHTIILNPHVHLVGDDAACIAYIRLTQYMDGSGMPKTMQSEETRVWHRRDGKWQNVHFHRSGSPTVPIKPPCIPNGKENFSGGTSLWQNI
Assay [3] has the same target. The settings on record: at 1 µM.
Assay [4] deals with T1, Calcium/calmodulin-dependent protein kinase type IV (Homo sapiens) (UniProt Q16566).
T1 sequence (whole entry): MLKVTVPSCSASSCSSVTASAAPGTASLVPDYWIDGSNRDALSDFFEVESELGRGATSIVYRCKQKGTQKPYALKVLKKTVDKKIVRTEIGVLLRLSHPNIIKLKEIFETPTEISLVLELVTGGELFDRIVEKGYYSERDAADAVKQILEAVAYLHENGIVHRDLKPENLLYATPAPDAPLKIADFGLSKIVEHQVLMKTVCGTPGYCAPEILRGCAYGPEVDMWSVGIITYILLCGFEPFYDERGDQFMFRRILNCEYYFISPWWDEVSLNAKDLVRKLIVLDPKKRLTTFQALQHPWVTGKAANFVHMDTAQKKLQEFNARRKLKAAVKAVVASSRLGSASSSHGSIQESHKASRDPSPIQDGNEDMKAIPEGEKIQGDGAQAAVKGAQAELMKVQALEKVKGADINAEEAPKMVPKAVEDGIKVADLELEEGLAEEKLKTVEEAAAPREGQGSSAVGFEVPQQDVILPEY
The conditions noted are these: at 0.1 µM.

The target in assay [5] is T1, Calcium/calmodulin-dependent protein kinase type IV (Homo sapiens). The conditions noted are these: at 1 µM.
Assay [6] concerns the target T2, Serine/threonine-protein kinase Chk1 (Homo sapiens) (UniProt O14757).
T2 sequence (whole entry): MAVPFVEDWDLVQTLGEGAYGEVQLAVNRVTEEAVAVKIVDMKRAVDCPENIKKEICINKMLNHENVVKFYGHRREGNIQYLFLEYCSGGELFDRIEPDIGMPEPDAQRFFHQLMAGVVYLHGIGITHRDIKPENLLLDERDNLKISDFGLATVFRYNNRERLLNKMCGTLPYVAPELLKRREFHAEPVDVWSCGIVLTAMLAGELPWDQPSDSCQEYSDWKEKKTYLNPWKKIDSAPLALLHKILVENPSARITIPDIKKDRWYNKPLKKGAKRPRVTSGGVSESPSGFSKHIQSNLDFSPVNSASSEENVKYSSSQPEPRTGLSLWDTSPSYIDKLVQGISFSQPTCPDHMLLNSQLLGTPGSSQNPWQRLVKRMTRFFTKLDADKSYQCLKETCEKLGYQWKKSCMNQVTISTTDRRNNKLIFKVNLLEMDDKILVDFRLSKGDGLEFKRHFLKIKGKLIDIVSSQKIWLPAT
The settings on record: at 0.1 µM.

In assay [7] the target is T2, Serine/threonine-protein kinase Chk1 (Homo sapiens). The settings on record: at 1 µM.
Assay [8] concerns the target Serine/threonine-protein kinase Chk2 (Homo sapiens) (UniProt O96017). The settings on record: at 0.1 µM.
Assay [9] has the same target. The conditions noted are these: at 1 µM.
Assay [10] has as its target Death-associated protein kinase 1 (Homo sapiens) (UniProt P53355). The settings on record: at 0.1 µM.
For assay [11] the target is unchanged. The settings on record: at 1 µM.
The target in assay [12] is T3, Serine/threonine-protein kinase DCLK2 (Homo sapiens) (UniProt Q8N568).
T3 sequence (whole entry): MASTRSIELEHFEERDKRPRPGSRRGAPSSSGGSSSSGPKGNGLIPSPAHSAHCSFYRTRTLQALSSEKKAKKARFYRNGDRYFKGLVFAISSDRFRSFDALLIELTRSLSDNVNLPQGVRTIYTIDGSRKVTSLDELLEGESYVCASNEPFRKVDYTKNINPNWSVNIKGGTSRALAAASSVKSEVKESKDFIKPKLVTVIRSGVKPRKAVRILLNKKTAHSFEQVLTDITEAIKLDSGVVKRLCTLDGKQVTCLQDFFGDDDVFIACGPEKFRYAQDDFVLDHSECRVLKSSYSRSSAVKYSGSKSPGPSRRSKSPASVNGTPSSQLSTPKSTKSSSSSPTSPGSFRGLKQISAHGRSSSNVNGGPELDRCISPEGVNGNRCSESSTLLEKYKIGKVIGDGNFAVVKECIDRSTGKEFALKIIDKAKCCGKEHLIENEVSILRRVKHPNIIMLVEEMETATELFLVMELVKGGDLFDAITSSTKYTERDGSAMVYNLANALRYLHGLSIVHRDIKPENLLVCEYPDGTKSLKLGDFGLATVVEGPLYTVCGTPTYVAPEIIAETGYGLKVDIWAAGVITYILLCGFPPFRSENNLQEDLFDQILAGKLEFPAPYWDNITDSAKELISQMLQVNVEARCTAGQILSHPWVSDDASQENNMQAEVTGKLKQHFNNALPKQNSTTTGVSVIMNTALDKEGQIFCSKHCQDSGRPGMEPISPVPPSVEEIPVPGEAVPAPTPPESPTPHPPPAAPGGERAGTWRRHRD
The conditions noted are these: at 0.1 µM.

Assay [13] concerns the target T3, Serine/threonine-protein kinase DCLK2 (Homo sapiens). The conditions noted are these: at 1 µM.
In assay [14] the target is MAP kinase-activated protein kinase 2 (Homo sapiens) (UniProt P49137). The conditions noted are these: at 0.1 µM.
Chain of MAP kinase-activated protein kinase 2 (Homo sapiens) (P49137 whole entry, looked up): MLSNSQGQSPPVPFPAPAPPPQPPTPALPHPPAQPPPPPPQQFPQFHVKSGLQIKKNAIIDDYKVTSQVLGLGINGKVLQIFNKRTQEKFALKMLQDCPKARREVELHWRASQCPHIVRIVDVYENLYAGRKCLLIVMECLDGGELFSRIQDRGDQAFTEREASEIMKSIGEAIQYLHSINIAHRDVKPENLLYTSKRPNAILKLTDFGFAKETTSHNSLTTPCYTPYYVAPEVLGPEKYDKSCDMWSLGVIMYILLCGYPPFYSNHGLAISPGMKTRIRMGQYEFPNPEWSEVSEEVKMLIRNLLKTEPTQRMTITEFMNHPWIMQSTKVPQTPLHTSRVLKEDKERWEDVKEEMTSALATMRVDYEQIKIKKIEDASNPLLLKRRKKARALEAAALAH
Assay [15] has the same target. The conditions noted are these: at 1 µM.
The target in assay [16] is MAP kinase-activated protein kinase 3 (Homo sapiens) (UniProt Q16644). The conditions noted are these: at 0.1 µM.
The target is the same in assay [17]. The settings on record: at 1 µM.
The target of assay [18] is Serine/threonine-protein kinase MARK1 (Homo sapiens) (UniProt Q9P0L2). The settings on record: at 0.1 µM.
Chain of Serine/threonine-protein kinase MARK1 (Homo sapiens) (Q9P0L2 whole entry, looked up): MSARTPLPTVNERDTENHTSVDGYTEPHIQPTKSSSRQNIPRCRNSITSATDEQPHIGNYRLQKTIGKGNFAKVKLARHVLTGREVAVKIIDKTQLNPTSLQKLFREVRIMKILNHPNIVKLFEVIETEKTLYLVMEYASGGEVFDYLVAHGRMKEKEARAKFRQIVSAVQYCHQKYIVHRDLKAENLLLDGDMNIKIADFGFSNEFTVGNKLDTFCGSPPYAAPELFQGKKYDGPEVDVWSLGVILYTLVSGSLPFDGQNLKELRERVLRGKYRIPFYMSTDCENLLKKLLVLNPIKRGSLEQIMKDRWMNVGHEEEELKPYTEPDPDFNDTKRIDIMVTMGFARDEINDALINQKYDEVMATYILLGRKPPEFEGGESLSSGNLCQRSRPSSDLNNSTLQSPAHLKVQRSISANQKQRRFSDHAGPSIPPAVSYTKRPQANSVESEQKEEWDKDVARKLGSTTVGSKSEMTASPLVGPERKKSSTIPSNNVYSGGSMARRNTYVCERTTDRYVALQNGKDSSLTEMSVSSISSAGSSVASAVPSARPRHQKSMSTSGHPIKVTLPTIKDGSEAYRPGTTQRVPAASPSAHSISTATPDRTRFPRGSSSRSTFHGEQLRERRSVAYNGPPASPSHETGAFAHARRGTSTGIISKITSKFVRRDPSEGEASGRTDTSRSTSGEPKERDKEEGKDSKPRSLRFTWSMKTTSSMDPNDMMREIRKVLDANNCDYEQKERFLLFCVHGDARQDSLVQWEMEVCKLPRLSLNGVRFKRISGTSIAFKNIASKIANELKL
Assay [19] shares this target. The settings on record: at 1 µM.
Assay [20] addresses MAP/microtubule affinity-regulating kinase 3 (Homo sapiens) (UniProt P27448). The settings on record: at 0.1 µM.

Chain of Calcium/calmodulin-dependent protein kinase type II subunit alpha (Homo sapiens) (Q9UQM7 whole entry): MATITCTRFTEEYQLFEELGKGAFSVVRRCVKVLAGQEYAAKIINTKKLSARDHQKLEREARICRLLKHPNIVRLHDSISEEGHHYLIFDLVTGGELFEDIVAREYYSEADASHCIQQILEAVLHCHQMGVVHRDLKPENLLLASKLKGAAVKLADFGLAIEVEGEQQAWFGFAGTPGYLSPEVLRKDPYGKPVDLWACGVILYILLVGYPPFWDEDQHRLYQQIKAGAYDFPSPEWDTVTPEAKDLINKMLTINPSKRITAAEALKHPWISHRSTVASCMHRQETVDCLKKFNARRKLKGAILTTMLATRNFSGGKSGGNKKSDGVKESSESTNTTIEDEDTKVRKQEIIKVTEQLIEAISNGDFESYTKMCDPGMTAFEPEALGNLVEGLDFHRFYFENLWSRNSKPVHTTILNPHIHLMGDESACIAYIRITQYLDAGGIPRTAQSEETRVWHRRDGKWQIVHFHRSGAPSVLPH
Chain of Serine/threonine-protein kinase Chk2 (Homo sapiens) (O96017 whole entry): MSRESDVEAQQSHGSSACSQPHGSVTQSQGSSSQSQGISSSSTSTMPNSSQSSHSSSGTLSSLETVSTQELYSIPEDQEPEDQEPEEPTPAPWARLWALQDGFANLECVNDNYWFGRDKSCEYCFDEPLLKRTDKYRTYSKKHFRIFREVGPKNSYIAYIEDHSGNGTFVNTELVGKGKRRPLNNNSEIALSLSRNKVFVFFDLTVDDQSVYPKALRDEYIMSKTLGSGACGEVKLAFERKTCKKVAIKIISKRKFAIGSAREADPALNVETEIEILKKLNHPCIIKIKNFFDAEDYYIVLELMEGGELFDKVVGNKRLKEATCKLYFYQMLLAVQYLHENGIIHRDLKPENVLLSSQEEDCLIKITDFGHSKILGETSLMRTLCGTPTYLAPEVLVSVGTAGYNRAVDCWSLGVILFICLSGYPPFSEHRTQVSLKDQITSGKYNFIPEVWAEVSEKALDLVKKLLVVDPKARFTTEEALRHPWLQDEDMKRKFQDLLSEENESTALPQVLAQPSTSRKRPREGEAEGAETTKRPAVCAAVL
Chain of Death-associated protein kinase 1 (Homo sapiens) (P53355 whole entry, looked up): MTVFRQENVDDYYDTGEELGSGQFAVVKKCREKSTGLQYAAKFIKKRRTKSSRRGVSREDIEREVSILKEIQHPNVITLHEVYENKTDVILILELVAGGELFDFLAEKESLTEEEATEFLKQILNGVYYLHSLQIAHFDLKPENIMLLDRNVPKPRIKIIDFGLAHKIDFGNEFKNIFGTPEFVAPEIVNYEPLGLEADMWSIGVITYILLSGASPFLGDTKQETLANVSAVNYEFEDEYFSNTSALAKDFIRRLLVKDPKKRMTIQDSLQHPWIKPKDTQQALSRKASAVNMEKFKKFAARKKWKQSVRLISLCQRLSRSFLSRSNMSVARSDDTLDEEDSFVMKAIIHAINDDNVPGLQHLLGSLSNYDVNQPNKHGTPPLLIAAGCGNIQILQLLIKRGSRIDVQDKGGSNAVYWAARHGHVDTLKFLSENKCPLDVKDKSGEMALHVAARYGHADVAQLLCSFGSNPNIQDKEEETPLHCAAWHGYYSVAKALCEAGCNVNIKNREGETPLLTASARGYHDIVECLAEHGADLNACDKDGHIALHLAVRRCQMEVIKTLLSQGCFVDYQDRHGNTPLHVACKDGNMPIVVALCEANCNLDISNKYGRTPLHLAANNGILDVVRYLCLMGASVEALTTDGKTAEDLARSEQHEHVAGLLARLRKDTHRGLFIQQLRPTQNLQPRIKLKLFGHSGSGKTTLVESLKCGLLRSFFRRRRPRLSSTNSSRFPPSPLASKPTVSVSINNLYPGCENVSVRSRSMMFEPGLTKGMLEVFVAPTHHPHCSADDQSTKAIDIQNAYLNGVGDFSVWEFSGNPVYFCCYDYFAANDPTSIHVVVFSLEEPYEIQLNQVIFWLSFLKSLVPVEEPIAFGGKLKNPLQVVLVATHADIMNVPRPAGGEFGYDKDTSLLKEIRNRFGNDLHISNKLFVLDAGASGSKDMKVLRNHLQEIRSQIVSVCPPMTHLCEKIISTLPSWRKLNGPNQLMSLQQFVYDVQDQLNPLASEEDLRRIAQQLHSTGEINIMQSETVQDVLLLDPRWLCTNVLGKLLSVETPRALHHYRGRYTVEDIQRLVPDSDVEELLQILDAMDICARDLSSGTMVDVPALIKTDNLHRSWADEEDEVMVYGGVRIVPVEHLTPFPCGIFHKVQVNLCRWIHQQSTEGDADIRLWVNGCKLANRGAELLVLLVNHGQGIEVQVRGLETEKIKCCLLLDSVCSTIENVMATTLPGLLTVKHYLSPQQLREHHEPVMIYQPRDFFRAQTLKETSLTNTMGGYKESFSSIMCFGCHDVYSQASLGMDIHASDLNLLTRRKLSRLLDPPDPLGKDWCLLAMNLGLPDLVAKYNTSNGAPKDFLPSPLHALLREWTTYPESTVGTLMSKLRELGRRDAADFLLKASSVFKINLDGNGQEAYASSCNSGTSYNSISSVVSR
Chain of MAP/microtubule affinity-regulating kinase 3 (Homo sapiens) (P27448 whole entry, looked up): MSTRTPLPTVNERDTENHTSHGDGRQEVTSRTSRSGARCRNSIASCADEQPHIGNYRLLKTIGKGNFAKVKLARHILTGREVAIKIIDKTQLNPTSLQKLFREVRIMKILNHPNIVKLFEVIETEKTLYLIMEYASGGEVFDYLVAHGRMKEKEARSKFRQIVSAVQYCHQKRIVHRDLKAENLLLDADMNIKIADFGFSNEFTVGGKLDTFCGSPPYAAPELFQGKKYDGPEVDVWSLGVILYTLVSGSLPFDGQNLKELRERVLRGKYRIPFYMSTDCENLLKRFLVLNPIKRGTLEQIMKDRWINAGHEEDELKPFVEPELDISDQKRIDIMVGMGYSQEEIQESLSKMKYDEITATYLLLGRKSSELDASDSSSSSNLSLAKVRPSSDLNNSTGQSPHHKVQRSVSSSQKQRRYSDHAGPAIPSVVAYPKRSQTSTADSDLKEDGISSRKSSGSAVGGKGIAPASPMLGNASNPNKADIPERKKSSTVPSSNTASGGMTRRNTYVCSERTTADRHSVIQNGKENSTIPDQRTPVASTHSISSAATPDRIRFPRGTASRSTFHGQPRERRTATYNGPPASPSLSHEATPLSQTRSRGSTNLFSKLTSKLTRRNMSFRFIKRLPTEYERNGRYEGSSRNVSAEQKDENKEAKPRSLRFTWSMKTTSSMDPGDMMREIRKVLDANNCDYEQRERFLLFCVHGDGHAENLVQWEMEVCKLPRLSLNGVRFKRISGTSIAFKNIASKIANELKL

In the case of `CCN1CCC(CC(=O)Nc2n[nH]c3nc(-c4cccs4)c(Br)cc23)CC1`, the inhibition in assay [1] is -1.26%; in [2], -1.29%; in [3] it was 7.67%; in [4] it was 0.29%; in assay [5], -0.89%; in assay [6], 2.28%. The inhibition was 2.57% in [7]; -3.64% in [8]; -3.75% in assay [9]; 0.43% in assay [10]; 1.46% in assay [11]; 0.63% in assay [12]. The inhibition in assay [13] was 0.11%; in assay [14] it was -2.22%; in assay [15], -2.04%; in [16] it was -2.21%; in [17], -2.44%; in assay [18] it was -2.56%. Moreover, the inhibition in assay [19] is -1.05%; in [20] it was 1%.

As to `CCCN1CCC(Oc2cc(Nc3nc(Nc4cccc(F)c4C(N)=O)c4cc[nH]c4n3)c(OC)cc2Cl)CC1`, the inhibition stood at 4.06% in assay [1]; 3.15% in assay [2]; 16.5% in [3]; 9.59% in assay [4]; 31.1% in assay [5]; 1.9% in assay [6]. In addition, the inhibition is 3.67% in assay [7]; 1.65% in assay [8]; 33.6% in assay [9]; 0.88% in assay [10]; 16.8% in assay [11]; -2.33% in [12]. The inhibition in assay [14] is -0.08%; in assay [15], -0.66%; in assay [16], 10.3%; in assay [17] it was -0.67%; in assay [18], -1.22%; in assay [19], 2.97%. Moreover, the inhibition in assay [20] is -0.83%.

In the case of `Nc1nc(-c2ccc3c(c2)C(=Cc2cc(Br)c(O)c(Br)c2)C(=O)N3)cs1`, the inhibition was -3.05% in [1]; -2.31% in assay [2]; -1.31% in [3]; -0.65% in [4]; -2.75% in [5]; 3.04% in [6]. Also, the inhibition in [7] was 1.34%; in [8], -2.92%; in [9] it was 0.55%; in [10], 0.32%; in [11] it was -4.53%; in assay [12] it was -3.76%. Besides, the inhibition in assay [13] is -0.78%; in assay [14] it was -1.56%; in assay [15], -1.55%; in assay [16] it was -1.77%; in assay [17], -1.51%; in [18], 0.42%. In addition, the inhibition in assay [19] was 1.58%; in assay [20], -0.72%.

As for `NCc1ccc(-c2nc(-c3ccc(Cl)c(O)c3)c(-c3ccncc3)[nH]2)cc1`, the inhibition was 2.11% in assay [1]; -0.18% in [2]; 2.12% in assay [3]; 0.6% in assay [4]; 0.53% in assay [5]; -0.88% in assay [6]. The inhibition in [7] is 2.53%; in assay [8], -0.52%; in assay [9], 0.67%; in assay [10], 0.81%; in [11], 1.16%; in [12], 3.34%. The inhibition in assay [13] was 5.14%; in [14], -0.41%; in assay [15] it was -0.56%; in [16] it was 15.5%; in [17], 30.9%; in assay [18], 2.03%. The results for the inhibition in [19] and in assay [20] were 2.6% and 0.33%, respectively.

For the compound `CC(C)=Cc1cccc2c1/C(=N/Nc1ccc(S(N)(=O)=O)cc1)C(=O)N2`, the inhibition in [1] is 6.48%; in [2] it was 2.83%; in assay [3] it was 11.3%; in [4], -1.55%; in assay [5] it was -0.74%; in assay [6] it was 6.35%. For the same compound, the inhibition is 10.3% in [7]; 5.36% in [8]; 9.14% in assay [9]; 9.26% in assay [10]; 10.2% in [11]; 0.25% in assay [12]. The inhibition in assay [14] came to 3.53%; in [15] it was 3.71%; in assay [16], 7.64%; in assay [17], 7.15%; in [18], 2.11%; in assay [19], 24.8%. In addition, the inhibition in assay [20] amounted to 2.08%.

For `COc1ccccc1Nc1ncc(-c2ccccc2)o1`, the inhibition is 0.2% in assay [1]; 3.81% in assay [2]; 4.92% in [3]; 0.89% in [4]; -8.72% in assay [5]; -2.97% in assay [6]. In addition, the inhibition in assay [7] was -2.91%; in assay [8], -2.63%; in [9], -3.53%; in assay [10], -1.69%; in [11], -4.43%; in assay [12], 2.18%. The inhibition in assay [13] is 0.52%; in [14] it was -0.33%; in [15] it was -1.84%; in assay [16], 0.93%; in [17], 1.35%; in [18], 2.73%. Besides, the results for the inhibition in assay [19] and in assay [20] were 5.68% and 4.5%, respectively.

For the compound `Cc1cccc(-c2n[nH]cc2-c2ccc3ncccc3n2)n1`, the inhibition in assay [1] is -0.05%; in assay [2] it was 0.08%; in assay [3], 2.08%; in assay [4], 1.14%; in assay [5], 2.81%; in assay [6], 2.24%. The inhibition in [7] is 1.66%; in assay [8] it was -0.67%; in assay [9] it was -0.16%; in assay [10], 0.65%; in [11], 0.85%; in assay [13], -5.57%. Further, the inhibition in assay [14] is 0.61%; in assay [15], -0.07%; in assay [16], 0.58%; in assay [17], 2.89%; in assay [18], 1%; in assay [19], 1.95%. Besides, in assay [20], the inhibition was -0.37%.

In general, inhibition refers to the change of the read-out against control, counted positive when it falls.
